Test results taken from PubChem BioAssay AID1159580 (chemical genetic matrix, 2015).
Where “and” joins values, the source holds several entries; their conditions need not be identical. Equal entries are not always repeated. The campaign covered roughly 5,500 compounds. About 2,000 (36%) were called active. Roughly 18% stayed inconclusive and do not appear here. Cut-off read from the data, not from the text of the source: active = normalized growth mostly below about 0.91 (no sharp cut-off); inconclusive = no clear call, values can overlap the other calls; inactive = mostly above about 0.92. This is one part of the list.

Test: chemical genetic growth profiling, strain panel (AID 1159580);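 note: tested at 20 µM; growth read once vehicle control cultures reached saturation at 30 °C; 1 = growth at the plate median or of vehicle wells; lower values mean less growth of the strain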
Conditions: S. cerevisiae deletion strains, growth OD

Measured: normalized growth

CC(C)(O)CC[C@@H](O)[C@](C)(O)C1CC[C@@]2(O)C3=CC(=O)C4C[C@@H](O)[C@@H](O)C[C@]4(C)C3CC[C@]12C (stereo not given in full)
active: locus YLR262C, strain YPT6 (second series), stronger effect = lower value 1.16 [resistant]
inactive: locus YAL013W, strain DEP1, stronger effect = lower value 1.04 | locus YAL021C, strain ccr4, stronger effect = lower value 0.991 | locus YAL026C, strain drs2, stronger effect = lower value 1 | locus YAL030W, strain snc1, stronger effect = lower value 0.999 | locus YBL061C, strain skt5, stronger effect = lower value 1 | locus YBR009C, strain hhf1, stronger effect = lower value 1.01 | locus YBR021W, strain FUR4, stronger effect = lower value 0.984 | locus YBR023C, strain chs3, stronger effect = lower value 0.996 | locus YBR171W, strain sec66, stronger effect = lower value 0.99 | locus YBR229C, strain ROT2, stronger effect = lower value 1 | locus YBR231C, strain swc5, stronger effect = lower value 0.993 | locus YBR279W, strain paf1, stronger effect = lower value 1.01 | locus YCL011C, strain gbp2, stronger effect = lower value 1.01 | locus YCL016C, strain dcc1, stronger effect = lower value 0.995 | locus YCL029C, strain bik1, stronger effect = lower value 1 | locus YCL061C, strain MRC1, stronger effect = lower value 1 | locus YCL069W, strain vba3, stronger effect = lower value 1.03 | locus YCR088W, strain abp1, stronger effect = lower value 0.999 | locus YDL005C, strain med2, stronger effect = lower value 0.994 | locus YDL035C, strain GPR1, stronger effect = lower value 1.03 | locus YDL040C, strain nat1, stronger effect = lower value 0.98 | locus YDL074C, strain BRE1, stronger effect = lower value 1.03 | locus YDL101C, strain DUN1, stronger effect = lower value 1.02 | locus YDL185W, strain tfp1, stronger effect = lower value 0.999 | locus YDL192W, strain arf1, stronger effect = lower value 1 | locus YDR001C, strain nth1, stronger effect = lower value 1 | locus YDR069C, strain doa4, stronger effect = lower value 1.01 | locus YDR101C, strain arx1, stronger effect = lower value 0.984 | locus YDR137W, strain rgp1, stronger effect = lower value 0.976 | locus YDR150W, strain NUM1, stronger effect = lower value 1.01 | locus YDR159W, strain sac3, stronger effect = lower value 0.99 | locus YDR162C, strain NBP2, stronger effect = lower value 1.03 | locus YDR195W, strain ref2 0.972 | locus YDR297W, strain sur2, stronger effect = lower value 1.01 | locus YDR318W, strain mcm21, stronger effect = lower value 1 | locus YDR334W, strain swr1, stronger effect = lower value 1 | locus YDR335W, strain msn5, stronger effect = lower value 1 | locus YDR388W, stronger effect = lower value 0.993 | locus YDR392W, strain spt3, stronger effect = lower value 0.976 | locus YDR502C, strain sam2, stronger effect = lower value 1 | locus YEL003W, strain gim4, stronger effect = lower value 1.01 | locus YEL037C, strain rad23, stronger effect = lower value 0.992 | locus YEL061C, strain CIN8 (second series), stronger effect = lower value 1 | locus YEL061C, strain CIN8, stronger effect = lower value 1 | locus YER015W, strain faa2, stronger effect = lower value 1 | locus YER016W, strain bim1, stronger effect = lower value 0.996 | locus YER110C, stronger effect = lower value 0.994 | locus YER111C, strain swi4, stronger effect = lower value 1.01 | locus YER155C, strain BEM2 (second series), stronger effect = lower value 0.996 | locus YER155C, strain BEM2, stronger effect = lower value 1 | locus YER167W, strain BCK2, stronger effect = lower value 1.02 | locus YFR010W, strain ubp6, stronger effect = lower value 1 | locus YGL078C, strain dbp3, stronger effect = lower value 1 | locus YGL086W, strain mad1, stronger effect = lower value 1 | locus YGL167C, strain pmr1, stronger effect = lower value 1 | locus YGL173C, strain kem1, stronger effect = lower value 1 | locus YGL227W, strain vid30, stronger effect = lower value 0.999 | locus YGL240W, strain doc1, stronger effect = lower value 0.98 | locus YGL248W, strain PDE1, stronger effect = lower value 1.01 | locus YGL253W, strain hxk2, stronger effect = lower value 1.01 | locus YGR078C, strain PAC10, stronger effect = lower value 1.03 | locus YGR135W, strain pre9, stronger effect = lower value 0.997 | locus YGR229C, strain SMI1, stronger effect = lower value 1.04 | locus YGR252W, strain gcn5, stronger effect = lower value 0.995 | locus YHR013C, strain ard1, stronger effect = lower value 0.995 | locus YHR027C, strain rpn1, stronger effect = lower value 0.997 | locus YHR030C, strain SLT2, stronger effect = lower value 1.01 and 1 | locus YHR079C, strain IRE1 (second series), stronger effect = lower value 1.02 | locus YHR079C, strain IRE1, stronger effect = lower value 0.988 | locus YHR094C, strain hxt1, stronger effect = lower value 0.995 | locus YHR129C, strain ARP1, stronger effect = lower value 1.01 | locus YHR142W, strain chs7, stronger effect = lower value 1.01 | locus YHR200W, strain rpn10, stronger effect = lower value 1.01 | locus YIL066C, strain RNR3, stronger effect = lower value 1.04 | locus YIL073C, strain SPO22, stronger effect = lower value 1.02 | locus YIL125W, strain kgd1, stronger effect = lower value 1 | locus YIR030C, strain dcg1, stronger effect = lower value 1 | locus YJL092W, strain hpr5, stronger effect = lower value 0.998 | locus YJL095W, strain BCK1 (second series), stronger effect = lower value 1 | locus YJL095W, strain BCK1, stronger effect = lower value 1.03 and 1.04 | locus YJL115W, strain asf1, stronger effect = lower value 1 | locus YJL129C, strain trk1, stronger effect = lower value 1.01 | locus YJL134W, strain LCB3, stronger effect = lower value 1.01 | locus YJL154C, strain vps35, stronger effect = lower value 0.994 | locus YJL164C, strain tpk1, stronger effect = lower value 1.01 | locus YJL166W, strain qcr8, stronger effect = lower value 1 | locus YJL168C, strain set2, stronger effect = lower value 1 | locus YJL187C, strain SWE1 (second series), stronger effect = lower value 1.02 | locus YJL187C, strain SWE1, stronger effect = lower value 1.02 | locus YJR043C, strain POL32, stronger effect = lower value 1.02 | locus YJR066W, strain TOR1, stronger effect = lower value 0.93 | locus YKL009W, strain mrt4, stronger effect = lower value 0.995 | locus YKL068W, stronger effect = lower value 0.993 | locus YKL085W, strain MDH1 (second series), stronger effect = lower value 1.01 | locus YKL085W, strain MDH1, stronger effect = lower value 1.01 | locus YKL160W, strain elf1, stronger effect = lower value 1 | locus YKR001C, strain vps1, stronger effect = lower value 0.985 | locus YKR026C, strain gcn3, stronger effect = lower value 0.989 | locus YKR091W, strain srl3, stronger effect = lower value 0.997 | locus YLL001W, strain dnm1, stronger effect = lower value 1 | locus YLL026W, stronger effect = lower value 0.994 | locus YLL041C, strain sdh2, stronger effect = lower value 0.994 | locus YLR027C, strain aat2, stronger effect = lower value 1.01 | locus YLR039C, strain RIC1, stronger effect = lower value 1.01 | locus YLR058C, strain SHM2, stronger effect = lower value 1.01 | locus YLR102C, strain apc9, stronger effect = lower value 0.992 | locus YLR113W, strain HOG1, stronger effect = lower value 1.02 | locus YLR221C, strain rsa3, stronger effect = lower value 0.996 | locus YLR258W, strain gsy2, stronger effect = lower value 0.998 | locus YLR262C, strain YPT6, stronger effect = lower value 1.05 | locus YLR268W, strain sec22, stronger effect = lower value 1 | locus YLR320W, strain mms22, stronger effect = lower value 0.996 | locus YLR330W, strain CHS5, stronger effect = lower value 1.01 | locus YLR342W, strain FKS1 (second series), stronger effect = lower value 1.02 | locus YLR342W, strain FKS1, stronger effect = lower value 1.03 | locus YLR357W, strain rsc2, stronger effect = lower value 0.999 | locus YLR370C, strain arc18, stronger effect = lower value 0.991 | locus YLR371W, strain rom2, stronger effect = lower value 0.99 | locus YLR384C, strain iki3, stronger effect = lower value 0.985 | locus YLR418C, strain cdc73, stronger effect = lower value 0.99 | locus YML016C, strain PPZ1, stronger effect = lower value 1.01 | locus YML032C, strain rad52, stronger effect = lower value 0.998 | locus YML120C, strain ndi1, stronger effect = lower value 0.996 | locus YML124C, strain tub3, stronger effect = lower value 0.996 | locus YMR058W, strain fet3, stronger effect = lower value 1 | locus YMR078C, strain ctf18, stronger effect = lower value 1.01 | locus YMR125W, strain sto1, stronger effect = lower value 0.983 | locus YMR129W, stronger effect = lower value 0.998 | locus YMR205C, strain PFK2, stronger effect = lower value 1.04 | locus YMR223W, strain ubp8, stronger effect = lower value 0.998 | locus YMR231W, strain pep5, stronger effect = lower value 0.969 | locus YMR307W, strain GAS1, stronger effect = lower value 1.1 | locus YNL067W, strain RPL9B, stronger effect = lower value 1.02 | locus YNL071W, strain lat1, stronger effect = lower value 1 | locus YNL153C, strain GIM3, stronger effect = lower value 1.03 | locus YNL183C, strain NPR1, stronger effect = lower value 0.973 | locus YNL209W, strain ssb2, stronger effect = lower value 1.02 | locus YNL233W, strain BNI4, stronger effect = lower value 1.03 | locus YNL248C, strain rpa49, stronger effect = lower value 0.996 | locus YNL250W, strain rad50, stronger effect = lower value 1.01 | locus YNL271C, strain bni1, stronger effect = lower value 1 | locus YNL298W, strain CLA4, stronger effect = lower value 0.988 | locus YNL307C, strain MCK1, stronger effect = lower value 0.992 | locus YNL322C, strain KRE1 (second series), stronger effect = lower value 0.983 | locus YNR049C, strain mso1, stronger effect = lower value 0.991 | locus YNR052C, strain pop2, stronger effect = lower value 0.993 | locus YOL012C, strain htz1 0.787 | locus YOL147C, strain pex11, stronger effect = lower value 0.99 | locus YOR001W, strain rrp6, stronger effect = lower value 1.01 | locus YOR061W, strain CKA2, stronger effect = lower value 1.01 | locus YOR069W, strain VPS5, stronger effect = lower value 1 | locus YOR070C, strain gyp1, stronger effect = lower value 1 | locus YOR080W, strain dia2, stronger effect = lower value 0.996 | locus YOR083W, strain WHI5, stronger effect = lower value 1.01 | locus YOR106W, strain vam3, stronger effect = lower value 1.01 | locus YOR136W, strain idh2, stronger effect = lower value 1 | locus YOR144C, strain elg1, stronger effect = lower value 0.996 | locus YOR184W, strain ser1, stronger effect = lower value 1 | locus YOR231W, strain MKK1, stronger effect = lower value 0.978 | locus YOR265W, strain rbl2, stronger effect = lower value 1 | locus YOR270C, strain vph1, stronger effect = lower value 1.06 | locus YOR290C, strain snf2, stronger effect = lower value 0.995 | locus YOR316C, strain cot1, stronger effect = lower value 0.989 | locus YPL051W, strain arl3, stronger effect = lower value 1.01 | locus YPL055C, strain LGE1, stronger effect = lower value 1.04 | locus YPL078C, strain atp4, stronger effect = lower value 1.01 | locus YPL106C, strain sse1, stronger effect = lower value 1.01 | locus YPL240C, strain hsp82, stronger effect = lower value 0.995 | locus YPL256C, strain CLN2, stronger effect = lower value 0.996 | locus YPR119W, strain clb2, stronger effect = lower value 1 | locus YPR141C, strain kar3, stronger effect = lower value 0.998 | locus YPR163C, strain tif3, stronger effect = lower value 1 | locus YPR167C, strain met16, stronger effect = lower value 0.999 | strain wtn01, stronger effect = lower value 0.99
